# GLS inh: inhibitors of human glutaminase (GLS); O94925; GLS enzymatic activity, qHTS titration; Potency, µM (doses to about 45.5 µM), for inactives: top-dose activity change, negative = inhibition, actives largely listed as inhibitors; actives 0.21% (n = 410,000); further: on the % scale 0 is the no-effect control and ±100 the full control effect
#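 Assay buffer: 45 mM KH2PO4 pH 8.2, 0.02% Tween-20. hKGA acts on L-glutamine (1 mM solution added); product glutamate is reported by an oxidase/peroxidase Amplex Red coupling, with fluorescence taken at baseline and 30 min.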
# HP1b chromo inh: inhibitors of HP1-beta chromodomain binding to methylated histone tails; Potency, µM (doses to about 114 µM), without a hit: at the highest dose activity change, negative = inhibition, actives largely listed as inhibitors; P83916; actives 0.56% (n = 390,000); AlphaScreen HP1-beta / biotin-H3K9me3 peptide binding; further: nearly all actives have a fitted effect of over 70% in size
#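 AlphaScreen: HP1-beta (50 nM) preformed 30 min with biotin-H3(1-18)K9me3 peptide (50 nM) in PBS pH 7.4, 0.01% Tween-20. Compound added for 30 min at RT, then streptavidin donor/nickel chelate acceptor beads (10 ug/mL) for 30 min.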
# BAZ2B block: BAZ2B (human) inhibition. Q9UIF8. AlphaScreen BAZ2B-H3K14Ac peptide displacement. Potency, µM (series often up to 114 µM), without a hit: at the highest dose activity change, negative = inhibition, most hits filed as inhibitors. actives 4.4% (n = 360,000). AID 504333; further: on the % scale 0 is the no-effect control and ±100 the full control effect; nearly all actives have a fitted effect of over 60% in size
#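 BAZ2B (50 nM) with biotin-H3(5-23)K14Ac peptide (50 nM) in PBS pH 7.4, 0.01% Tween-20, preformed 30 min, then compound 30 min at room temperature; top concentration 110uM. AlphaScreen streptavidin donor/nickel chelate acceptor beads (10 ug/mL final), 20 min dark, signal read.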
# G9a inh: inhibitors of human histone lysine methyltransferase G9a; Q96KQ7; G9a H3K9 monomethylation, AlphaScreen, 2 h; Potency, µM (titrated, usually from 102 µM), for the others: at the highest dose activity, negative = inhibition, most hits filed as inhibitors; actives 8.8% (n = 350,000); further: on the % scale 0 is the no-effect control and ±100 the full control effect; nearly all actives have a fitted effect of over 75% in size
#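 AlphaScreen detection with an anti-monomethyl H3K9 antibody quantified product after a 2 h room-temperature reaction containing 500 nM biotinylated H3K9 peptide, 20 µM SAM and 20 nM enzyme, which had been preincubated 15 min with compound.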
# JMJD2A Tudor inh: inhibitors of human JMJD2A Tudor domain; O75164; AlphaScreen JMJD2A-Tudor / H3K4me3 peptide binding; Potency, µM (top dose mostly 114 µM), without a hit: at the highest dose activity change, negative = inhibition, usual class: inhibitors; actives 4.4% (n = 390,000); AID 504339; further: on the % scale 0 is the no-effect control and ±100 the full control effect; nearly all actives have a fitted effect of over 50% in size
# Starred values were filed as active, the others as inactive; ? = inconclusive; . = no result given; [ ] = dose if it differs, or a comment. This is a sample that favours compounds with a hit; in the whole collection about 10% have one here. The call rests on the fitted dose curve; in most records, active means well fitted curve in the direction sought with a large enough effect; inconclusive means small, poorly fitted or top-dose-only effect, or another doubt; inactive means no such curve, though single readings can be large; an effect the other way counts as inactive or inconclusive. Potency means the concentration at half of the fitted maximal effect.
SMILES,GLS inh,HP1b chromo inh,BAZ2B block,G9a inh,JMJD2A Tudor inh
Cn1nccc1C(=O)N1CCc2c([nH]c3ccccc23)C1c1ccc(F)cc1 (centres undefined),4%,-7%,?,?,?
Cc1ccc(S(=O)(=O)N/N=C\c2ccc([N+](=O)[O-])o2)cc1,7%,4%,-5%,3.5µM*,-25%
N#CC1=C(S)N(c2ccc(F)cc2)C(c2ccco2)NC1=O (centres undefined),-6%,-7%,-27%,8.9µM*,-20%
Cc1cc(/C=N/n2cnnc2)c(C)n1-c1ccc(OCc2ccc(F)cc2)cc1,20%,?,?,?,56µM*
CCOCCCNC(=O)c1[nH]c(C)c(C(C)=O)c1C,2%,-2%,?,31%[0.501 µM],-2%
COCCNC(=O)C(OC(=O)c1cc2oc(C)cc2n1C)C(C)C (centres undefined),-12%,24%,79µM*,?,-15%
Oc1c(N=NC(=S)Nc2ccccc2F)c2ccccc2n1Cc1cccc(Cl)c1,-6%,?,11µM*,?,?
Cc1ccc(C(=O)C(c2ccccc2)N2Cc3ccccc3C2=N)cc1 (centres undefined),-1%,?,32µM*,11µM*,28µM*
CCOC(=O)C1CSc2[nH]c(=O)sc2C1c1ccccc1 (centres undefined),46%,34%,0%,45µM*,-15%
COc1ccc(NS(=O)(=O)c2c(C)[nH]c(=O)[nH]c2=O)cc1OC,16%,8%,-18%,5%,-24%
CCc1ccc(OCCOCC(O)CNC(C)(C)C)cc1 (centres undefined),-5%,?,7%,4%,-25%[57.1 µM]
CCC(Oc1ccc(F)cc1)C(=O)Nc1cc(-c2ccc(C)cc2)no1 (centres undefined),-6%,44%,14%,7%[59 µM],-5%
O=C(NCc1n[nH]c(=S)n1-c1ccc(F)cc1)c1ccc(S(=O)(=O)N2CCOCC2)cc1,14%,13%,-1%,14µM*,13µM*
CN1CCN(CCC(=O)Nc2ccccc2)CC1,2%,43%,1%,.,-9%
COc1ccc(NS(=O)(=O)c2ccc3nc(COc4ccc(Cl)c(C)c4)[nH]c3c2)cc1,9%,1%,-3%,45µM*,-26%
CC(=O)N1CCN(c2nc(-c3ccco3)c3c(c2C#N)CC(C)(C)SC3)CC1,-18%,33%,-7%,-18%[59 µM],-15%[11.4 µM]
Cc1ccc(C(c2c(O)nc3n(c2=O)CCS3)c2c(O)nc3n(c2=O)CCS3)cc1,-11%,6%,3%,10µM*,-18%
Cc1cccc(-c2noc(CN(C3CCCCC3)S(=O)(=O)c3ccc(F)cc3)n2)c1,-11%,31%,2%,33%[59 µM],11%
Cc1cc(C)nc(NC2=N[C@@H]3CCCC[C@H]3N2C(=O)Nc2cc(Cl)cc(Cl)c2)n1,0%,43%,.,.,-9%[11.4 µM]
CCC(Oc1ccccc1)C(=O)NC1C(=O)N2C1SC(C)(C)C2C(=O)O (centres undefined),25µM*,13%,-3%,34%[59 µM],-8%
CCOc1ccc(C(=O)OCC(=O)Nc2cccnc2Cl)cc1OCC,3%,28%,.,.,-7%
OCC(O)C(O)C(O)C(O)C1NCCS1 (centres undefined),-7%,?,21%,50µM*,-10%
COC(=O)C(NNc1ccccc1)(NC(=O)c1ccccc1F)C(F)(F)F (centres undefined),-2%,8%,?,23%[12.7 µM],-21%
Cn1c(SCC(=O)NC2CCCC2)nnc1-c1ccncc1,-3%,34%,-11%,.,-10%
CCc1[nH]nc2c1C1(CCN(C(=O)OCc3ccccc3)CC1)C(C#N)=C(N)O2,20%,18%,13%,?,-15%
SMILES,GLS inh,HP1b chromo inh,BAZ2B block,G9a inh,JMJD2A Tudor inh
CCc1cccc(NC(=O)Cc2nc(-c3ccc(OC)cc3)no2)c1,-7%,35%,-16%,7%[59 µM],-8%
CCOC(=O)C1CCN(C(=O)c2c(C)oc3c2C(=O)c2ccccc2C3=O)CC1,-9%,24%,-15%,50µM*,-14%
Cc1ccnc(NC(=O)/C=C/c2ccccc2Cl)c1,11%,-3%,-8%,?,-18%
CCCCCC(=O)Nc1sc(C)c(C)c1C#N,-4%,?,-29%,3.2µM*,-9%
O=C(CNCc1ccccc1Cl)Nc1ccccc1N1CCCCC1,12%,?,22µM*,10µM*,22µM*
Nc1nc(NCCc2ccc(O)cc2)nc2nc(-c3ccco3)nn12,.,.,.,-26%[59 µM],.

# Screens (PubChem)
